Screening data as filed in PubChem.
HSF1 inhib – HSF1 inhibition. NIH3T3-HGL HSE-luciferase, MG132-induced, luminescence 8 h; stronger effect = lower value. activity change, negative = inhibition, % at 7.5 µM (by protocol). hit rate 0.77% among 300,000. AID 2098;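 active = more than half of replicate wells show activity change below -50%, luminescence cut by over half; inconclusive = some wells, but at most half, below -50%; inactive = no replicate well below -50%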;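 note: luciferase reports HSF-1 transcriptional activity via heat shock element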
HSF-1 act – increases HSF-1 driven luciferase reporter signal; NIH3T3-HGL HSF-1 luciferase reporter, MG132, 8 h; 100% = twice DMSO control signal; activation, % at 9 µM; hit rate 1.7% among 300,000;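 active = mean replicate activation of at least 50% with a set share of replicates each reaching 50%; inconclusive = only one of those two conditions met; inactive = mean below 50% and too few replicates reaching it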
esBAF inh – blocks esBAF chromatin remodeling in mouse ES cells. Bmi1-luciferase knock-in reporter, 24 h; 100% = twice the neutral-well signal. hit rate 2% among 350,000. AID 602393. reporter increase, % at 12.5 µM; in the data active = activation above about 40%; inconclusive = no clear call, values can overlap the other calls;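 note: a rise in the Bmi1 reporter signal indicates esBAF inhibition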
Vif imaging – HIV Vif inhibition; HEK293T cells, Vif self-association by quenched fluorescence, imaging, 24 h; inhibition, % at 7.49 µM; hit rate 0.35% among 340,000; in the data active = inhibition above about 50%, passing the limit was not always enough; inconclusive = no clear call, values can overlap the other calls; inactive = below about 31%
Large screens that a line does not name were inactive. Only some compounds are listed: those with a hit (about 3.4% of all), similar ones and a draw of the others.

COc1ccc(NC(=O)COc2ccccc2)c(OC)c1	esBAF inh 51
CO[C@@H]1CN(C)C(=O)c2cc(NS(C)(=O)=O)ccc2OC[C@@H](C)N(CC2CCCCC2)C[C@@H]1C	none (no result: HSF1 inhib, HSF-1 act, Vif imaging)
Cc1ccc(OCc2ccc(Br)cc2)c([N+](=O)[O-])n1	HSF-1 act 77 (no result: esBAF inh, Vif imaging)
C[C@H](O)C#Cc1cnc2c(c1)C(=O)N([C@H](C)CO)C[C@H](C)[C@H](CN(C)C(=O)Nc1ccc(F)cc1)O2	none (no result: HSF1 inhib, HSF-1 act, Vif imaging)
COc1ccccc1C1CC(c2cccs2)=Nc2ccccc2S1 (configuration not stated)	esBAF inh 53
CSc1nc2ccc3nc(NC(=O)c4ccccc4)sc3c2s1	esBAF inh 50
Cc1ccc(NC(=O)CNCc2cccs2)cc1Br	esBAF inh inconclusive
COc1ccc(OC)c(/C=N/Nc2nncn2/N=C/c2cc(OC)ccc2OC)c1	HSF-1 act 81.2
COc1cccc(CNC(=O)C[C@@H]2C=C[C@@H](NC(=O)C3CCOCC3)[C@@H](CO)O2)c1	none (no result: HSF1 inhib, HSF-1 act, Vif imaging)
Cc1sc(NC(=O)c2sc3nc4c(C)cccc4cc3c2N)c(C#N)c1C	Vif imaging 53
CC1C=NC(S(=O)(=O)N2CC[C@@H]3[C@H]2c2cc(-c4ccc(F)cc4)ccc2N(C)[C@H]3CO)=N1 (some centres not stated)	none (no result: HSF1 inhib, HSF-1 act, Vif imaging)
C[C@H]1CN([C@@H](C)CO)C(=O)c2cc(C#Cc3cccc(F)c3)cnc2O[C@@H]1CN(C)C(=O)C1CCOCC1	none (no result: HSF1 inhib, HSF-1 act, Vif imaging)
O=C(COc1ccc(C(=O)O)cc1)Nc1cccc(C(F)(F)F)c1	none
C=CCn1c(=O)c(C(=O)Nc2cc(C)ccn2)c(O)c2ccccc21	none
CCOc1ccc(S(=O)(=O)N(C)c2ccc(OCC(=O)NCCc3ccc(OC)cc3)cc2)cc1	HSF1 inhib -53
COc1cccc(NC(=O)c2nnn(CCc3ccccc3)c2N)c1	esBAF inh 78
CCc1nnc(SCC(=O)Nc2ccc(N3CCOCC3)cc2)o1	none
COC(=O)C(C)N(C(=O)c1ccc(C(=O)c2ccccc2)cc1)c1c(C)cccc1C (configuration not stated)	HSF-1 act 65
Cc1sc(NC(=O)c2ccco2)nc1-c1ccccc1	HSF-1 act 90 (no result: esBAF inh)
CCCC(NC(=O)COc1cc2c(c3oc(=O)cc(C)c13)CCC(C)(C)O2)C(=O)O (configuration not stated)	HSF1 inhib -55.0
CCCOc1cccc(-c2cc(C(=O)N/N=C/c3ccccn3)c3ccccc3n2)c1	HSF-1 act 143.4
Cc1ccnc(NC(=O)Nc2ccc(F)cc2)c1	HSF-1 act 61 (no result: esBAF inh)
COc1ccc(Nc2nc(OC)nc(OC)n2)cc1	none
Fc1ccc(NCc2n[nH]c(=S)n2Cc2ccccc2)cc1	Vif imaging 62
C[C@@H]1CCCCO[C@@H](CN(C)CC2CCCCC2)[C@H](C)CN([C@@H](C)CO)C(=O)c2cc(NC(=O)Cc3ccccc3)ccc2O1	none (no result: HSF1 inhib, HSF-1 act, Vif imaging)
Cc1ccsc1C(=O)OCC(=O)N1C(C)CCCC1C (configuration not stated)	esBAF inh 79 (no result: HSF1 inhib, HSF-1 act)
CC(C)NCCOc1cccc(Br)c1	Vif imaging 56
C[C@@H]1CN([C@H](C)CO)C(=O)c2cc(NC(=O)Nc3ccc(C(F)(F)F)cc3)ccc2O[C@H]1CN(C)Cc1ccc(C(F)(F)F)cc1	none (no result: HSF1 inhib, HSF-1 act, Vif imaging)
Cc1nc(NC(=O)C2CC2)sc1C(=O)Nc1ccccc1Cl	esBAF inh 53
O=C(C1CCCC1)N1C[C@@H]2[C@H](c3ccccc31)[C@H](CO)N2C(=O)c1cccnc1	none (no result: HSF1 inhib, HSF-1 act, Vif imaging)
COc1ccccc1Nc1nc2ccccc2n1C	esBAF inh 64.6
O=c1cc(-c2ccccc2Cl)oc2c(Br)ccc(O)c12	esBAF inh 83.1 (no result: Vif imaging)
Cn1c(C(=O)NCC2CCCO2)cc2oc3ccccc3c21 (configuration not stated)	esBAF inh 76
O=C(c1ccc2nc[nH]c2c1)N1CCN(c2cccc(C(F)(F)F)c2)CC1	none (no result: esBAF inh)
COCC(=O)Nc1ccc2c(c1)C(=O)N(C)[C@H]1CC[C@H](CC(=O)NCc3ccccc3Cl)O[C@@H]1CO2	none (no result: HSF1 inhib, HSF-1 act, Vif imaging)
COC(=O)c1c(-c2ccc(OC)cc2)sc2cc(OC)c(OC)cc12	none (no result: HSF1 inhib, HSF-1 act)
COc1ccc(OC)c(-n2c(=O)c3ccccc3c3ccccc3c2=O)c1	HSF-1 act 59 (no result: esBAF inh)
COc1ccc(NC(=O)Nc2ccc3c(c2)[C@@H]2C[C@H](CC(=O)NC4CCCC4)O[C@H](CO)[C@@H]2O3)cc1	none (no result: HSF1 inhib, HSF-1 act, Vif imaging)
O=C([C@H]1[C@H](CO)[C@H]2Cn3c(cccc3=O)[C@@H]1N2CC1CC1)N1CCc2ccccc2C1	none (no result: HSF1 inhib, HSF-1 act, Vif imaging)
Cc1cccc(C(=O)Nc2ccc(C(=O)/C=C/c3cccnc3)cc2)c1	HSF-1 act 163, esBAF inh 42
C[n+]1c(/C=C/c2ccc3c(c2)OCO3)ccc2ccccc21	HSF1 inhib -72 (no result: esBAF inh)
C[C@H](CO)N1C[C@H](C)[C@@H](CN(C)C(=O)c2cccc(F)c2)Oc2cc(-c3cccc(F)c3)ccc2S1(=O)=O	none (no result: HSF1 inhib, HSF-1 act, Vif imaging)
C/C(=N\Nc1ccc(Cl)c(C(=O)O)c1)c1cccc2ccccc12	Vif imaging 65
COc1ccc2c(c1)Cc1sc(NC(C)=O)nc1-2	esBAF inh 41.0
CCCSc1nnc(-c2c[nH]c3ccccc23)n1CC	none
CNC[C@H]1Oc2cc(-c3ccncc3)ccc2S(=O)(=O)N([C@H](C)CO)C[C@@H]1C	none (no result: HSF1 inhib, HSF-1 act, Vif imaging)
CC(=O)N(C)C[C@@H]1Oc2ncc(/C=C/c3ccccc3)cc2C(=O)N([C@@H](C)CO)C[C@@H]1C	none (no result: HSF1 inhib, HSF-1 act, Vif imaging)
N#Cc1ccc(Cl)cc1NC(=O)CNCc1cccs1	HSF-1 act 65
CCN(CC)c1nc2c3c(nc4c(c3c1C#N)CC(=O)N4c1ccc(Cl)cc1)NC(C)=N2	none (no result: esBAF inh)
COC(=O)C[C@@H]1CC[C@@H]2[C@H](COC[C@@H](O)CN2C(=O)Nc2cccc(F)c2)O1	none (no result: HSF1 inhib, HSF-1 act, Vif imaging)
Cc1cc(C)c2c(CN3CCN(Cc4ccccc4)CC3)cc(=O)oc2c1	Vif imaging 104
COc1ccc(OCc2cc(C(=O)N3CCCCCC3)no2)c(Cl)c1	none (no result: esBAF inh, Vif imaging)
CCOc1ccc(C(C(=O)NCCC(C)C)N(CCO)C(=O)c2snc(C(N)=O)c2N)cc1 (configuration not stated)	none
Cc1ccc(S(=O)(=O)N(C)C[C@@H]2OCCCC[C@@H](C)Oc3ccc(NC(=O)Nc4c(C)noc4C)cc3C(=O)N([C@@H](C)CO)C[C@@H]2C)cc1	none (no result: HSF1 inhib, HSF-1 act, Vif imaging)
Cc1ccc(S(=O)(=O)Nc2ccc3c(c2)C(=O)N([C@@H](C)CO)C[C@H](C)[C@@H](CN(C)Cc2ccncc2)O3)cc1	none (no result: HSF1 inhib, HSF-1 act, Vif imaging)
Cn1c(CCN2CCOCC2)nc2cc(NC(=O)COc3ccccc3)ccc21	HSF-1 act 68
CC(C)CC#Cc1ccc2c(c1)O[C@H](CN(C)C(=O)NC(C)C)[C@H](C)CN([C@H](C)CO)S2(=O)=O	none (no result: HSF1 inhib, HSF-1 act, Vif imaging)
